# Measurements published in paper PMC7862700, “An all-to-all approach to the identification of sequence-specific readers for epigenetic DNA modifications on cytosine”.
# Legend:
# Experiment in all cases: DAPPL (digital affinity profiling via proximity ligation, sequencing); 10 mM Tris-HCl pH 7.5, 50 mM NaCl, 1 mM DTT, 4% glycerol, room temperature, 30 min; GST-TFs on glutathione beads, 16-mer random dsDNA library, 0.1% formaldehyde crosslink after washing; high values mean tight binding
# FEV = biological target: T1, FEV (Homo sapiens, UniProt Q99581 1-238); settings: protein: recombinant; tags: N-terminal GST; dsDNA, one strand shown
# T1 sequence: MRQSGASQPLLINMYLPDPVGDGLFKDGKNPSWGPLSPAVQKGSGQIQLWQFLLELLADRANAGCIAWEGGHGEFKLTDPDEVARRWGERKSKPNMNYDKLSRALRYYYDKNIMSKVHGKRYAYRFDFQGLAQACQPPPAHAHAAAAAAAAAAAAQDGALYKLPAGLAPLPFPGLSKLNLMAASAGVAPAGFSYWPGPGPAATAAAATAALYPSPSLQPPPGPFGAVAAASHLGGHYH
# In short: (§1)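 Human transcription factors were made in yeast as GST fusions, captured on glutathione beads and barcoded with DNA. With a tag-only sample included, the pool was incubated with 200 nmole of a random double-stranded 16-mer DNA library in Tris/NaCl/DTT/glycerol buffer at room temperature for 30 min, then crosslinked with 0.1% formaldehyde after washing, ligated by proximity, amplified and sequenced. For binding signal, each hexamer's read frequency for a factor is divided by its frequency for the tag-only sample.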
# ETV5 = ETV5 (Homo sapiens, UniProt P41161 1-510); settings: protein: recombinant; tags: N-terminal GST; dsDNA, one strand shown
# In short: as §1
# HSF1 = HSF1 (Homo sapiens, UniProt Q00613 1-529); settings: protein: recombinant; tags: N-terminal GST; chain copies: 3; dsDNA, one strand shown
# In short: as §1
# SPIC = biological target: T2, SPIC (Homo sapiens, UniProt Q8N5J4 1-248); settings: protein: recombinant; tags: N-terminal GST; dsDNA, one strand shown
# T2 sequence: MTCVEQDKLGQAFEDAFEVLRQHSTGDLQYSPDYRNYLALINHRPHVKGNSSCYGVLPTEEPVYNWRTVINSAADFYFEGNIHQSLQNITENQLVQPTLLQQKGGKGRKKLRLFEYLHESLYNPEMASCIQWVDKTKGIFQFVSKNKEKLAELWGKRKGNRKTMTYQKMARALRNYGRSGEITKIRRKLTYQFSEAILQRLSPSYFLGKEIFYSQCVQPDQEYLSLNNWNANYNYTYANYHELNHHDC
# In short: as §1
# ELF4 = ELF4 (Homo sapiens, UniProt Q99607 1-663); settings: protein: recombinant; tags: N-terminal GST; dsDNA, one strand shown
# In short: as §1
# ELK4 = biological target: T3, ELK4 (Homo sapiens, UniProt P28324-2 1-405); settings: protein: recombinant; tags: N-terminal GST; dsDNA, one strand shown
# T3 sequence: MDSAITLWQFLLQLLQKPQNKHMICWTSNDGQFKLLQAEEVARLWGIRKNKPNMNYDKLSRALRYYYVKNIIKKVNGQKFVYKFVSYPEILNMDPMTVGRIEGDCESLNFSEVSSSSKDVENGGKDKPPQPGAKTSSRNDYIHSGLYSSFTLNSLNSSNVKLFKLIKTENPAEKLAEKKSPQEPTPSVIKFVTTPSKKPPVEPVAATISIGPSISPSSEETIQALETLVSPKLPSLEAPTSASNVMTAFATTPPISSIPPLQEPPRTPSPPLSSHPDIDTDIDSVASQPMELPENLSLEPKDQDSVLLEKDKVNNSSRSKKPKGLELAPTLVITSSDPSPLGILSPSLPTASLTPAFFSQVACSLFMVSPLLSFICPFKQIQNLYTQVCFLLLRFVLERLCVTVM
# In short: as §1
# ETV2 = biological target: T4, ETV2 (Homo sapiens, UniProt O00321 1-342); settings: protein: recombinant; tags: N-terminal GST; dsDNA, one strand shown
# T4 sequence: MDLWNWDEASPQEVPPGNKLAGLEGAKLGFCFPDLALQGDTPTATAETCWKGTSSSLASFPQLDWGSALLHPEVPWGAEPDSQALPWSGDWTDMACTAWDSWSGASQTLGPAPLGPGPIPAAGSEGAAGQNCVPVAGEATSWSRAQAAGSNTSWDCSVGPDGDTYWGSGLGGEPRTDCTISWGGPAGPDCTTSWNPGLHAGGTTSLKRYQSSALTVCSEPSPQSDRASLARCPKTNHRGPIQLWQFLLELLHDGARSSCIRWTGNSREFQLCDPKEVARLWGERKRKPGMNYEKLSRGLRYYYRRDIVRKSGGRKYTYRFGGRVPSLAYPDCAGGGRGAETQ
# In short: as §1
# ELF3 = biological target: T5, ELF3 (Homo sapiens, UniProt P78545 1-371); settings: protein: recombinant; tags: N-terminal GST; dsDNA, one strand shown
# T5 sequence: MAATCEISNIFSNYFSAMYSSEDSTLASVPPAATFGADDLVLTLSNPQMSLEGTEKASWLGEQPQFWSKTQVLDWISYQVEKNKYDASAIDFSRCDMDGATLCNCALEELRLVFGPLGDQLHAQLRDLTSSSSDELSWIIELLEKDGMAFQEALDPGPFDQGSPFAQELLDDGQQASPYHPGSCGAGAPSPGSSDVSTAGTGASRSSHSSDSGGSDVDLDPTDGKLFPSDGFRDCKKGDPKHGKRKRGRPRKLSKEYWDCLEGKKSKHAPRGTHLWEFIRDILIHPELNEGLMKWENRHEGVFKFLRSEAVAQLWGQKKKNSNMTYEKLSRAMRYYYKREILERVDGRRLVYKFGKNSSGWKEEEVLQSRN
# In short: as §1
# CRX = CRX (Homo sapiens, UniProt O43186 1-299); settings: protein: recombinant; tags: N-terminal GST; dsDNA, one strand shown
# In short: as §1
# ETV1 = ETV1 (Homo sapiens, UniProt P50549 1-477); settings: protein: recombinant; tags: N-terminal GST; dsDNA, one strand shown
# In short: as §1
# ERF = biological target: T6, ERF (Homo sapiens, UniProt P50548 1-548); settings: protein: recombinant; tags: N-terminal GST; dsDNA, one strand shown
# T6 sequence: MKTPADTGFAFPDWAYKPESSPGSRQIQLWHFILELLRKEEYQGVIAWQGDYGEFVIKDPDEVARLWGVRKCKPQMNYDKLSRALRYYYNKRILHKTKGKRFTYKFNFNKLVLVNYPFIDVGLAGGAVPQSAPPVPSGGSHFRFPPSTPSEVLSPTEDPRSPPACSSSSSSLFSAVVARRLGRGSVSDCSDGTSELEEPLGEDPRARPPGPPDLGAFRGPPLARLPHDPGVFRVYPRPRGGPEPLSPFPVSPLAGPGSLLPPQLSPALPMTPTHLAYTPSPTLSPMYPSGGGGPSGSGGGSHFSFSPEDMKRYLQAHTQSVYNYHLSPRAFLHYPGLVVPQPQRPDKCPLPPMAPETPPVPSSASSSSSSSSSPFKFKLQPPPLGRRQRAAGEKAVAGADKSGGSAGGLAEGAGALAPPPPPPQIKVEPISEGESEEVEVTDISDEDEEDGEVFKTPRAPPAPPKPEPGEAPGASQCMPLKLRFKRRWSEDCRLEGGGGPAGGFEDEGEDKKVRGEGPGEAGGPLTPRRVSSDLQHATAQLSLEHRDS
# In short: as §1
# ETV3L = biological target: T7, ETV3L (Homo sapiens, UniProt Q6ZN32 1-361); settings: protein: recombinant; tags: N-terminal GST; dsDNA, one strand shown
# T7 sequence: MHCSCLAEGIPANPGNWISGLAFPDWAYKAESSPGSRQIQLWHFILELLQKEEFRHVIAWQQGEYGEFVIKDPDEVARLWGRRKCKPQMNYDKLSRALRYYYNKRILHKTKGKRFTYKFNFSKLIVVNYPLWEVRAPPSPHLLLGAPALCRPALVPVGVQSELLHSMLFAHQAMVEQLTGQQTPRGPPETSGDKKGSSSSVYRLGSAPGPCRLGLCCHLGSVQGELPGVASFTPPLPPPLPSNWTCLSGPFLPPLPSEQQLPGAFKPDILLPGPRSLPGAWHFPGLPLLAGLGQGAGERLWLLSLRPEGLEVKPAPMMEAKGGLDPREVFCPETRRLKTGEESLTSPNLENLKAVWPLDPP
# In short: as §1
# ETS2 = biological target: T8, ETS2 (Homo sapiens, UniProt P15036 1-469); settings: protein: recombinant; tags: N-terminal GST; dsDNA, one strand shown
# T8 sequence: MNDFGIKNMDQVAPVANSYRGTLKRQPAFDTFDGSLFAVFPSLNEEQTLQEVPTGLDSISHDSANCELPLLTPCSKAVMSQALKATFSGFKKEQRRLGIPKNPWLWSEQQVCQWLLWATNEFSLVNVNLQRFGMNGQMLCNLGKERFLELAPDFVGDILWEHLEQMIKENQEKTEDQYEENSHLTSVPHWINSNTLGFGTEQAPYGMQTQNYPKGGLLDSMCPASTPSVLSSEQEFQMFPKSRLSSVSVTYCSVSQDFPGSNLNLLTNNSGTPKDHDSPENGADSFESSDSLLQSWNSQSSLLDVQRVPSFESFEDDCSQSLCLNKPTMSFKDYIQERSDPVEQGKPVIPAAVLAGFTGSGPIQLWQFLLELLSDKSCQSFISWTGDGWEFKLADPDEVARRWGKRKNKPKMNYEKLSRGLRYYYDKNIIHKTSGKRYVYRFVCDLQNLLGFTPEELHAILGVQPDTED
# In short: as §1
# SPDEF = biological target: T9, SPDEF (Homo sapiens, UniProt O95238 1-335); settings: protein: recombinant; tags: N-terminal GST; dsDNA, one strand shown
# T9 sequence: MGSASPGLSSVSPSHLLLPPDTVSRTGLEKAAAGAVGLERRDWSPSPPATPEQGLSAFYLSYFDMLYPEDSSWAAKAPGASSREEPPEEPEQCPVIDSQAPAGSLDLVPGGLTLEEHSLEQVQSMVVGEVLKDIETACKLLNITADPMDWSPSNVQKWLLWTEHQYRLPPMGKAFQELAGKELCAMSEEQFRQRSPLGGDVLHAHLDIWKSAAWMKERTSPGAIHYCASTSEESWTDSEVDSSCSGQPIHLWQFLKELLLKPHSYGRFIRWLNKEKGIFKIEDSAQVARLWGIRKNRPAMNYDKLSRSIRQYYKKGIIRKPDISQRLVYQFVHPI
# In short: as §1
# ETV7 = biological target: T10, ETV7 (Homo sapiens, UniProt Q9Y603 1-341); settings: protein: recombinant; tags: N-terminal GST; dsDNA, one strand shown
# T10 sequence: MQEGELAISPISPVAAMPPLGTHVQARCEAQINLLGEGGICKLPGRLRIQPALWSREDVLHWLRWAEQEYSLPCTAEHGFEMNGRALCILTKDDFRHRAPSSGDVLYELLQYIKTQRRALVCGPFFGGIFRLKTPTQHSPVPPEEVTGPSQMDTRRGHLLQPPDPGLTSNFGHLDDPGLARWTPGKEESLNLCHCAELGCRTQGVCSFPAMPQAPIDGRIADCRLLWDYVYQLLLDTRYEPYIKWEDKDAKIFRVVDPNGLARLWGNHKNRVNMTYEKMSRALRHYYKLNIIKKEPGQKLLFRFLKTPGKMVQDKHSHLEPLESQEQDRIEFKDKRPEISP
# In short: as §1
# ELF5 = biological target: T11, ELF5 (Homo sapiens, UniProt Q9UKW6-2 1-255); settings: protein: recombinant; tags: N-terminal GST; dsDNA, one strand shown
# T11 sequence: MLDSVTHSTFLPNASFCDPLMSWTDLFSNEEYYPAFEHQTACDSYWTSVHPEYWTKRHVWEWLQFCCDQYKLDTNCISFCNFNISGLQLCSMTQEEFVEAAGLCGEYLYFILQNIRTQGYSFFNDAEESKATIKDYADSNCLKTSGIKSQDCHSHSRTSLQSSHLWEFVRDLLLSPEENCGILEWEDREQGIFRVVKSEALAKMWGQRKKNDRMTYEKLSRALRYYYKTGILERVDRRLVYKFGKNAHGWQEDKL
# In short: as §1
# ETV3 = biological target: T12, ETV3 (Homo sapiens, UniProt P41162-2 1-143); settings: protein: recombinant; tags: N-terminal GST; dsDNA, one strand shown
# T12 sequence: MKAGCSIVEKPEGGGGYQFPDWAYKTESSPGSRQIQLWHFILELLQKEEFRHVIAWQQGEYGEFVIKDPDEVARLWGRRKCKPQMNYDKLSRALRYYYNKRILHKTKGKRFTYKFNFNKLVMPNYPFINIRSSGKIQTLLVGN
# In short: as §1
# ETV6 = ETV6 (Homo sapiens, UniProt P41212 1-452); settings: protein: recombinant; tags: N-terminal GST; dsDNA, one strand shown
# In short: as §1
# CRX, sequence (O43186 whole entry): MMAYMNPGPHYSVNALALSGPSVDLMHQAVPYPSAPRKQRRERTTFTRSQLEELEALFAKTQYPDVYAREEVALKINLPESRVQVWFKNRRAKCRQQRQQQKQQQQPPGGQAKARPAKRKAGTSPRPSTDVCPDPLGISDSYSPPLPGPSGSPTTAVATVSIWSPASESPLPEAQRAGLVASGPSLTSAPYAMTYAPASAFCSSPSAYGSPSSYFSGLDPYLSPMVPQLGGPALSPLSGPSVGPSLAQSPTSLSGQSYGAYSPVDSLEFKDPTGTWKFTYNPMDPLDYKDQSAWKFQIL
# ETV6, sequence (P41212 whole entry): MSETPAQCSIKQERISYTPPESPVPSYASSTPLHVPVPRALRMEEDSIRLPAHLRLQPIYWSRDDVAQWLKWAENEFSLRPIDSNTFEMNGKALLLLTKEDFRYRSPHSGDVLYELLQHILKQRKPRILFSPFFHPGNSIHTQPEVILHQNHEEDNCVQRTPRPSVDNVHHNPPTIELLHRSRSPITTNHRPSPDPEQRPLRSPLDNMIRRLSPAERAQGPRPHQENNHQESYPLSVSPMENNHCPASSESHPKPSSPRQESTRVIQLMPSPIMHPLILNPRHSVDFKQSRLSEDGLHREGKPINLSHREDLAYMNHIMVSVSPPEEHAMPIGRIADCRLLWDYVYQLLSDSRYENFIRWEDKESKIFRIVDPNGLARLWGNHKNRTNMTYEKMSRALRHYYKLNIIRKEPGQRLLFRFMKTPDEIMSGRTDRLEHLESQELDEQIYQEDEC
# ETV1, sequence (P50549 whole entry): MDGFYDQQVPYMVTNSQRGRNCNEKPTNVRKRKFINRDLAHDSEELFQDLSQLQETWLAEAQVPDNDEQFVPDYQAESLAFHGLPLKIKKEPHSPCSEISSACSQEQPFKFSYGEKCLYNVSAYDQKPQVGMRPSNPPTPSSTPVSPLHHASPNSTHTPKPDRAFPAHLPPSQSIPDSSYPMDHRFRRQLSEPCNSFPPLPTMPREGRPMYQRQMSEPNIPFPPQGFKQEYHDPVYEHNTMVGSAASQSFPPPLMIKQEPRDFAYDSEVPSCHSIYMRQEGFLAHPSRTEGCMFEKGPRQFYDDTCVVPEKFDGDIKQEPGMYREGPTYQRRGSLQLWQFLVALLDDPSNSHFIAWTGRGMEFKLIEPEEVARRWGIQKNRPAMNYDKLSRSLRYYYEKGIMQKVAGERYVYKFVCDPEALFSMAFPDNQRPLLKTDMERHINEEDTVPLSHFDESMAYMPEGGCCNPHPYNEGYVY
# ELF4, sequence (Q99607 whole entry): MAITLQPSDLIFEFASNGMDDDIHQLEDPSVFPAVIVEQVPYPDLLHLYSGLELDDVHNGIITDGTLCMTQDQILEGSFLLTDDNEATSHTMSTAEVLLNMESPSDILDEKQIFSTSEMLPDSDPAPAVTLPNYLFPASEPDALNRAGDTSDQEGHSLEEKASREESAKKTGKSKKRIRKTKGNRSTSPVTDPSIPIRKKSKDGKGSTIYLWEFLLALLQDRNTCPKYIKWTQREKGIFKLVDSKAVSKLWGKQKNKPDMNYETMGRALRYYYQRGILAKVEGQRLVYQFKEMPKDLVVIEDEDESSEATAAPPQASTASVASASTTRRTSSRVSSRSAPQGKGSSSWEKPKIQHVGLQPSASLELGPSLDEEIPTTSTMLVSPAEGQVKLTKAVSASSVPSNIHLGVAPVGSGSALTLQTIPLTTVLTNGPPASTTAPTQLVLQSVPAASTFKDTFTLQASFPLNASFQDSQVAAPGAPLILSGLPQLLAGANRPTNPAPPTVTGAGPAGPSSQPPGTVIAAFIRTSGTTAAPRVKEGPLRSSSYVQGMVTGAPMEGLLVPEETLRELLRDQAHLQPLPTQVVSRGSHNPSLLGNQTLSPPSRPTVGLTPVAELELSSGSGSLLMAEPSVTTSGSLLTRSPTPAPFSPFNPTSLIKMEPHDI
# ETV5, sequence (P41161 whole entry): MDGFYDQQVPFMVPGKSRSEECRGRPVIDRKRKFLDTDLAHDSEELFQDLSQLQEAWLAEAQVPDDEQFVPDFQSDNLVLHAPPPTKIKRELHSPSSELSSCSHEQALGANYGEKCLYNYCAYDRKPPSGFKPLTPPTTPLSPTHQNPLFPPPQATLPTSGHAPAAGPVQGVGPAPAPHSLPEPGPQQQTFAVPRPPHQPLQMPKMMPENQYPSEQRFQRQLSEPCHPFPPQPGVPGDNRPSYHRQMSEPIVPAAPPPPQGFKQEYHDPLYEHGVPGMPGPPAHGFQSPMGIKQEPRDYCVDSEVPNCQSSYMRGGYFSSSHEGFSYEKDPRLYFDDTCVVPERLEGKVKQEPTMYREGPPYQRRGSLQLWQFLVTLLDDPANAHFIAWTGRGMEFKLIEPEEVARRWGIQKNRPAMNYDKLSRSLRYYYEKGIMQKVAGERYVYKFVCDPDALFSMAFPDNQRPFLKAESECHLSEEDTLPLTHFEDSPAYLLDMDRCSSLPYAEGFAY
# HSF1, sequence (Q00613 whole entry): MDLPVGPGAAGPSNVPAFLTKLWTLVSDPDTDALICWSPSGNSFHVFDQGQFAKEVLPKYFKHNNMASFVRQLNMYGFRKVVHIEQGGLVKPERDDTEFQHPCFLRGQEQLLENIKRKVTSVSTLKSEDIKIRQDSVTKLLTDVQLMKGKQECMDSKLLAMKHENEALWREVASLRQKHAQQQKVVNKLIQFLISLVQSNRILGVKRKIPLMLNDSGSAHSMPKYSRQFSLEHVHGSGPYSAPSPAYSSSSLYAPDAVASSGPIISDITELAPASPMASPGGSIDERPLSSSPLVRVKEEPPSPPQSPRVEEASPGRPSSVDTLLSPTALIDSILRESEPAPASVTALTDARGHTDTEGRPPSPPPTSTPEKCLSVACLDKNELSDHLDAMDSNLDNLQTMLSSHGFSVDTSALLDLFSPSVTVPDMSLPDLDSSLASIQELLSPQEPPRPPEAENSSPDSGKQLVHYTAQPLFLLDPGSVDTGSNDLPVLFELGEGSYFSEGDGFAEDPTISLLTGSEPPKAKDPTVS
sequence,measurement,setting,value
TTATAC,binding signal,FEV,"1.35 fold enrichment (6-mer frequency, TF over GST control)"
same,binding signal,ETV5,"1.29 fold enrichment (6-mer frequency, TF over GST control)"
same,binding signal,HSF1,"1.79 fold enrichment (6-mer frequency, TF over GST control)"
same,binding signal,SPIC,"1.42 fold enrichment (6-mer frequency, TF over GST control)"
same,binding signal,ELF4,"1.49 fold enrichment (6-mer frequency, TF over GST control)"
same,binding signal,ELK4,"1.38 fold enrichment (6-mer frequency, TF over GST control)"
same,binding signal,ETV2,"1.38 fold enrichment (6-mer frequency, TF over GST control)"
same,binding signal,ELF3,"1.43 fold enrichment (6-mer frequency, TF over GST control)"
same,binding signal,CRX,"2.54 fold enrichment (6-mer frequency, TF over GST control)"
same,binding signal,ETV1,"1.5 fold enrichment (6-mer frequency, TF over GST control)"
same,binding signal,ERF,"1.55 fold enrichment (6-mer frequency, TF over GST control)"
same,binding signal,ETV3L,"1.39 fold enrichment (6-mer frequency, TF over GST control)"
same,binding signal,ETS2,"1.42 fold enrichment (6-mer frequency, TF over GST control)"
same,binding signal,SPDEF,"1.38 fold enrichment (6-mer frequency, TF over GST control)"
same,binding signal,ETV7,"1.53 fold enrichment (6-mer frequency, TF over GST control)"
same,binding signal,ELF5,"1.39 fold enrichment (6-mer frequency, TF over GST control)"
same,binding signal,ETV3,"1.37 fold enrichment (6-mer frequency, TF over GST control)"
same,binding signal,ETV6,"1.42 fold enrichment (6-mer frequency, TF over GST control)"
